Measurements from PubChem BioAssay (EPA / NIEHS).
“And” between values parts separate entries of the source, which are not always exact repeats. Identical values can stand only once. Records with an inconclusive call do not appear. More than one record can exist for a structure, and the calls need not agree. The source made the active and inactive calls. Rule for the calls: active = hit-call score of the fitted dose curve at least 0.9, where 1 is the maximum; inconclusive = response in the unintended direction; inactive = score below 0.9.

Molecular target: Estrogen receptor (Homo sapiens) (UniProt P03372)
Assay: OT_ER_ERaERa_0480: Odyssey Thera (OT) 8-hour HEK293T Protein-Complementation Assay for Estrogen Receptor-alpha/-alpha Homodimer (AID 2283351);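 note: rise in fluorescence from reassembled reporter fragments on ERα LBD homodimer in nucleus or whole cell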
Method in brief: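 HEK293T cells stably expressing a PCA pair of ER alpha LBD (residues 310-547) were dosed for 8 hours. The gain in fluorescence intensity, nuclear for agonists and whole-cell for antagonists, was measured by laser scanning cytometry against DMSO vehicle.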

Chain of Estrogen receptor (Homo sapiens) (P03372 whole entry, looked up, the tested form may be a part): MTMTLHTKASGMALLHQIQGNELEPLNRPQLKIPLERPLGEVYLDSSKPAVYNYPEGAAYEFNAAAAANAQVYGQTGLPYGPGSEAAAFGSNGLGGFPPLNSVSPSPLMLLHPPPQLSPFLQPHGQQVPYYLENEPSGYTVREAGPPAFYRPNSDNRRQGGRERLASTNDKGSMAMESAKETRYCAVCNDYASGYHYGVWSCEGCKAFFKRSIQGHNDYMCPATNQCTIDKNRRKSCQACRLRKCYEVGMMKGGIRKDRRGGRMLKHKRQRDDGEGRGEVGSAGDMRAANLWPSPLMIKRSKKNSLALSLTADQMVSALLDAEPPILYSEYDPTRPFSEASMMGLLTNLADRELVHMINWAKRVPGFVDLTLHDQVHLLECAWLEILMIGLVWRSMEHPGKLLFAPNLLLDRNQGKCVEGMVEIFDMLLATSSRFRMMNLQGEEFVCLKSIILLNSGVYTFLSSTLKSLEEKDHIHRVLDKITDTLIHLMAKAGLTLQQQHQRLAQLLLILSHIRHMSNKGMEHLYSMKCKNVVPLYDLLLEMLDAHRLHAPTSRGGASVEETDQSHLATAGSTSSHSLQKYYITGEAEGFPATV

Structure (SMILES) | outcome | AC50
c1cc2c3c(cccc3c1)CC2 | inactive | 
CC(C)(C)OOC(C)(C)C | inactive | 
CCCCc1ccc(O)cc1 |  | 19.7 µM (active)
CCCCC(CC)COC(=O)c1c(Br)c(Br)c(Br)c(Br)c1C(=O)OCC(CC)CCCC (centres undefined) | inactive | 
CC(Cl)(Cl)C(=O)O | inactive | 
O=C(CBr)OCc1ccccc1 | inactive | 
CCN(CC)c1ccccc1 | inactive | 

Molecular target: Estrogen receptor (Homo sapiens) + Estrogen receptor beta (Homo sapiens) (UniProt P03372+Q92731)
Assay: OT_ER_ERaERb_0480: Odyssey Thera (OT) 8-hour HEK293T Protein-Complementation Assay for Estrogen Receptor-alpha/-beta Heterodimer (AID 2283352)
Method in brief: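 Compound added to HEK293T cells carrying split-reporter-tagged ER-alpha and ER-beta LBDs, incubated 8 hours, then imaged by laser scanning cytometer. Signal rise in nucleus, or nucleus and cytoplasm, over vehicle was fitted in the positive direction.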

Chain of Estrogen receptor (Homo sapiens) + Estrogen receptor beta (Homo sapiens) (P03372 whole entry, looked up): as the sequence (P03372 whole entry, looked up, the tested form may be a part) above
Chain of Estrogen receptor (Homo sapiens) + Estrogen receptor beta (Homo sapiens) (Q92731 whole entry, looked up): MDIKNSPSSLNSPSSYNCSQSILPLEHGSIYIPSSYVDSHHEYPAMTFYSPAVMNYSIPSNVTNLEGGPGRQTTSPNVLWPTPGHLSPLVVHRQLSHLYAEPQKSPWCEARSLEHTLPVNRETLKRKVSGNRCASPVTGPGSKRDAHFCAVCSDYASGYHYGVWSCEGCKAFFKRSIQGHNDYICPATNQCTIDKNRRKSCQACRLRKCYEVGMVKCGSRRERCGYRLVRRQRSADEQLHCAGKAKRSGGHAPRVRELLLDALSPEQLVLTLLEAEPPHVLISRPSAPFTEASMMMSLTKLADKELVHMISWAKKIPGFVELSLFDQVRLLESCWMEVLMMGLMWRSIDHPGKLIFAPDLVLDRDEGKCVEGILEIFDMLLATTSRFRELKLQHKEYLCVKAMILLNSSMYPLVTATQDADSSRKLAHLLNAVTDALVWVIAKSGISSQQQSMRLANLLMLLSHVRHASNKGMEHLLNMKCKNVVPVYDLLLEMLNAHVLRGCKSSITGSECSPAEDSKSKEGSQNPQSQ

Structure (SMILES) | AC50 | outcome
CCCCCCCc1ccc(O)cc1 | 12.7 µM (active) and 12.5 µM (active) | inactive
O=C(O)CF |  | inactive
Cc1ccc(O)cc1C |  | inactive
CCOC(=O)c1ccccc1N |  | inactive
O=C(O)C1C(C(=O)O)C2(Cl)C(Cl)=C(Cl)C1(Cl)C2(Cl)Cl (centres undefined) |  | inactive
CCNc1nc(Cl)nc(NC(C)(C)C)n1 |  | inactive
CCCCC(CC)COP(=O)(Oc1ccccc1)Oc1ccccc1 (centres undefined) | 12.2 µM (active) | 
CCC(C)(C)c1ccc(O)cc1 | 2.68 µM (active) | 
O=P1(N(CCCl)CCCl)NCCCO1 (centres undefined) |  | inactive
O=S(=O)(c1ccc(O)cc1)c1ccc(O)cc1 | 21.4 µM (active) | 
O=[N+]([O-])c1ccccc1 |  | inactive
ClC(Cl)(Cl)c1ccccc1 |  | inactive
O=P(Oc1ccccc1)(Oc1ccccc1)Oc1ccccc1 | 12.2 µM (active) | 
CCOP(=S)(Oc1ccc([N+](=O)[O-])cc1)c1ccccc1 (centres undefined) | 19.2 µM (active) | 
CCCCN(CCCC)SN(C)C(=O)Oc1cccc2c1OC(C)(C)C2 |  | inactive
CCOP(=S)(OCC)SCSCC |  | inactive

Structure (SMILES) | AC50 | outcome
CCCCc1ccccc1 |  | inactive
COC(N)=O |  | inactive
c1nc[nH]n1 |  | inactive
CC1(C)CN=C(NN=C(/C=C/c2ccc(C(F)(F)F)cc2)/C=C/c2ccc(C(F)(F)F)cc2)NC1 |  | inactive
c1ccc2c(c1)Nc1ccccc1S2 |  | inactive
CCCCN(CC)C(=O)SCCC |  | inactive
O=NN1CCCC1 |  | inactive
O=S1(=O)OCC2C(CO1)C1(Cl)C(Cl)=C(Cl)C2(Cl)C1(Cl)Cl (centres undefined) |  | inactive
c1cc2c3c(cccc3c1)CC2 |  | inactive
CC(C)(C)OOC(C)(C)C |  | inactive
CCCCc1ccc(O)cc1 | 19.7 µM (active) | 
CCCCC(CC)COC(=O)c1c(Br)c(Br)c(Br)c(Br)c1C(=O)OCC(CC)CCCC (centres undefined) |  | inactive
CC(Cl)(Cl)C(=O)O |  | inactive
O=C(CBr)OCc1ccccc1 |  | inactive
CCN(CC)c1ccccc1 |  | inactive
